Many of the other results were omitted from the sample, so hits are more common in it than they were.
HT1080-NT tox: qHTS for induction of synthetic lethality in tumor cells producing 2HG: qHTS for the HT-1080-NT fibrosarcoma cell line; 360,000 tested, 1.6% active; HT-1080-NT fibrosarcoma viability, CellTiter-Glo ATP luminescence, 48 h; AID 686970, 2013; Potency, µM (series often up to 46.1 µM), inactives show at the highest dose activity, negative = less viability, hits mostly cytotoxic;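 also: NT is the 2HG producing partner of a matched IDH1 knockdown line; potency is read from the fitted curve at half-maximal effect; 0% = DMSO-treated cells and -100% = media-only wells without cells; nearly all actives have a fitted effect of over 55% in size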
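Viability by CellTiter-Glo luminescence after 48 h compound exposure at 37C of HT-1080-NT cells (750/well, RPMI, 5% FBS). % activity scaled between DMSO wells and medium-only wells, then curve-fitted and categorized by curve class.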
DT40 TDP1 no CPT: qHTS for Inhibitors of human tyrosyl-DNA phosphodiesterase 1 (TDP1): qHTS in cells in absence of CPT | DT40 Tdp1-/- hTDP1 cells, no CPT, ATP luminescence, 48 h | Potency, µM (series often up to 46.2 µM), for inactives: at the top dose activity change, negative = growth inhibition, usual class: inhibitors | 420,000 tested, 15% active; also: potency is read from the fitted curve at half-maximal effect; nearly all actives have a fitted effect of over 55% in size
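Chicken DT40 Tdp1-/- cells stably complemented with human TDP1 were seeded at 400 cells/well with DMSO in place of 20 nM camptothecin. After compound pinning, cells grew at least 48 hr at 37 °C; viability read by CellTiter-Glo luminescence.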
ALOX12 inh: Primary qHTS assay for inhibitors of human arachidonate 12S-lipoxygenase (ALOX12): Round 2 | Polyunsaturated fatty acid lipoxygenase ALOX12 (Homo sapiens), P18054 | AID 1671190, 2021 | 580,000 tested, 1.1% active | purified 12hLO, xylenol orange hydroperoxide absorbance | Potency, µM (highest dose often 108 µM), for the others: at the highest dose activity change, negative = inhibition, hits mostly inhibitors; also: potency is read from the fitted curve at half-maximal effect
Target sequence (P18054 whole entry, looked up): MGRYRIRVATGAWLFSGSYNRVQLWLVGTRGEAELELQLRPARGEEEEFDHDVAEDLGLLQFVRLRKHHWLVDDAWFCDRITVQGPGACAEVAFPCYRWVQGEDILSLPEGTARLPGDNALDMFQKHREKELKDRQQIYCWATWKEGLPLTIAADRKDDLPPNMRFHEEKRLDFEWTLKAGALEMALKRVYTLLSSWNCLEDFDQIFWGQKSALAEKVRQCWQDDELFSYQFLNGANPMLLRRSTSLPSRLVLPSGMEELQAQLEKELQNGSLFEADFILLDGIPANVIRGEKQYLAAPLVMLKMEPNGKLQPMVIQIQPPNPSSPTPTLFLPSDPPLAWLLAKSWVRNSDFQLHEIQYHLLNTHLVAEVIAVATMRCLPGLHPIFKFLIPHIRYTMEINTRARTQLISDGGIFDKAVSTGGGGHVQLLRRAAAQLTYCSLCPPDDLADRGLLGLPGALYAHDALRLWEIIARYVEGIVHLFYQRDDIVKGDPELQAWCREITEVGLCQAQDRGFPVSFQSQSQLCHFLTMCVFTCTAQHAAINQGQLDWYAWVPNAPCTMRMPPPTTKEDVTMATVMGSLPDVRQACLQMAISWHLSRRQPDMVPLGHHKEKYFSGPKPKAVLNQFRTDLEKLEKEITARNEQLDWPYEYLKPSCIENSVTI
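Purified human 12hLO at 150 nM in 25 mM Hepes, 0.01% Triton X-100, pH 7.0, preincubated 15 min at room temperature with compound. Reaction started with 40 uM arachidonic acid, 30 min at room temperature. Hydroperoxide measured by Fe-xylenol orange, 573/405 nm absorbance ratio.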
DT40 TDP1 CPT: qHTS for Inhibitors of human tyrosyl-DNA phosphodiesterase 1 (TDP1): qHTS in cells in presence of CPT; 420,000 tested, 12% active; AID 686979, 2013; Potency, µM (doses to about 46.2 µM), without a hit: at the top dose activity change, negative = growth inhibition, actives largely listed as inhibitors; chicken DT40 Tdp1-/-;hTDP1 cells + 20 nM CPT, ATP luminescence, 48 h; also: potency is read from the fitted curve at half-maximal effect; nearly all actives have a fitted effect of over 55% in size
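Cell growth measured by CellTiter-Glo luminescence after a minimum 48 h, 37 C compound exposure with 20 nM CPT in Tdp1-knockout DT40 cells stably expressing hTDP1, seeded 400/well; qHTS titration format.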
IL1B secr inh: qHTS for Inhibitors of Inflammasome Signaling: IL-1-beta AlphaLISA Primary Screen | THP-1 LPS/ATP IL-1B secretion, AlphaLISA, 16 h; stronger effect = lower value | activity change, % at 57.5 µM | 360,000 tested, 4.7% active; in the data active = activity change below about -50%; inconclusive = mostly about -30% to -49%
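THP-1 cells pretreated 1 hr with compounds (up to 57.5 uM final), then stimulated with LPS (250 ng/mL final) plus ATP (1.25 mM final); secreted IL-1B measured by AlphaLISA after 16 hr, decreased signal indicating inhibition.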
HT1080 IDH1KD tx: qHTS for induction of synthetic lethality in tumor cells producing 2HG: qHTS for the HT-1080-IDH1KD cell line; HT-1080 IDH1 knockdown viability, ATP luminescence, 48 h; 360,000 tested, 2% active; Potency, µM (top dose mostly 46.1 µM), for inactives: top-dose activity, negative = toxicity, usual class: cytotoxic; AID 686971, 2013;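 also: potency is read from the fitted curve at half-maximal effect; 0% = DMSO wells and -100% = cell-free medium wells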
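Knockdown cells (IDH1KD HT-1080) received compounds 2 h after plating at 750 cells/well and were kept 48 h at 37 °C in 5% FBS RPMI. A CellTiter-Glo luminescence read gave % activity for curve fitting.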
The depositor's hits bear a star; ? = inconclusive; / = not tested or not shown; [ ] = dose if it differs, or a comment. Unless noted, calls follow the shape of the dose curve; as a rule, active = well fitted curve in the direction sought with a large enough effect; inconclusive = small, poorly fitted or top-dose-only effect, or another doubt; inactive = no such curve, though single readings can be large; an effect the other way counts as inactive or inconclusive. Unless noted, % is scaled to controls: 0 for no effect and ±100 for the full control effect.

SMILES	HT1080-NT tox	DT40 TDP1 no CPT	ALOX12 inh	DT40 TDP1 CPT	IL1B secr inh	HT1080 IDH1KD tx
O=C(CSc1ccccc1C(=O)Nc1ccc2[nH]c(=O)[nH]c2c1)NCc1ccco1	/	/	-32.8%	/	/	/
Cc1ccnc(NC(=O)c2ccccc2NC(=O)C(C)(C)C)c1	?	16.4µM*	0.0%	18.4µM*	49.4	?
Cc1noc(C)c1-c1nc(Nc2ccc(F)cc2)c2ccccc2n1	/	2.0%	22.4µM*	-15.8%	/	/
COc1ccc(-c2nnc(SCC(=O)NCCc3ccccc3)nc2-c2ccc(OC)cc2)cc1	/	?	-21.7%	?	/	/
COc1ccccc1NS(=O)(=O)c1ccc(NN=C2CCCC2)c([N+](=O)[O-])c1	4.9%	16.4µM*	-21.6%	18.4µM*	-7.2	-17.4%
C[N+](C)(C)CCOC(=O)C1(c2ccccc2)CCCC1	-0.1%	-27.1%	154.4%	-29.3%	-8.2	4.6%
CCc1ccc(-n2c(C)nc3cc(C(=O)NCCc4ccccc4)ccc32)cc1	/	?	-6.5%	20.6µM*	/	/
CN(C1CCCCC1)S(=O)(=O)c1ccc2c(c1)c(=O)c(C(=O)NCCc1ccc(Cl)cc1)cn2C	/	20.6µM*	?	?	/	/
C(=N\c1nc2ccccc2n1Cc1ccccc1)/c1cccs1	0.0%	?	21.4%	?	-67.5*	-17.7%
COc1ccc(-n2c(C)cc(C(=O)Cn3nc(C(=O)O)c4ccccc4c3=O)c2C)cc1	-10.0%	16.4µM*	?	?	0.0	-16.4%
O=C(CCCC(=O)N1CCc2ccccc21)N1CCc2ccccc21	14.0%	-11.2%	-5.4%	-3.9%	5.8	8.8%
CCOC(=O)C1(CCCc2ccccc2)CCN(C(=O)c2cc(C)nc(C)n2)CC1	7.7%	?	69.0%	?	29.0	10.7%
Cc1cccc(NC(=O)c2sc3nc4c(c(-c5cccs5)c3c2N)CN(C)CC4)c1	-4.8%	?	?	?	-86.2*	-13.3%
COc1cc(/C=C2\SC(=S)N(C(C(=O)O)c3ccccc3)C2=O)cc(OC)c1OC (stereo unspecified)	-27.1%	1.3%	?	16.7%	-5.2	-21.1%
Cc1ccc[n+](CC(=O)Nc2cc(C(F)(F)F)ccc2Cl)c1	-13.4%	-5.5%	10.3%	-5.3%	-11.4	2.5%[9.24 µM]
Cc1ccc(C)c(OCCn2cc(C(=O)c3ccco3)c3ccccc32)c1	/	13µM*	-0.6%	20.6µM*	/	/
COc1ccc2nc3oc(C(=O)Nc4cccc(C(F)(F)F)c4)cc3cc2c1	/	11.6µM*	-5.3%	13µM*	/	/
COc1cccc(C=Nc2cc(C)cc(C)c2)c1O	7.4%	-1.7%	-16.5%	-1.1%	-17.0	14.8%
C=CCn1cccc(C(=O)Nc2ccc(C)c(C)c2)c1=O	-14.2%	-9.8%	/	3.2%	-78.3*	-6.2%
COc1cccc(CNC(=O)C2CCCN(c3nnc(-n4c(C)ccc4C)s3)C2)c1 (stereo unspecified)	/	?	-8.5%	?	/	/
CCOc1ccc(-n2cc(-c3ccccc3)c3c(NC(C)C)ncnc32)cc1	/	/	10.2%	/	/	/
CN1CCN(C2CN(Cc3cn(Cc4ccc(Cl)cc4)nn3)S(=O)(=O)C2)CC1 (stereo unspecified)	10.3%	-20.0%	28.2µM*	-14.5%	61.2	4.4%
Cc1ccccc1CNC(=O)CCn1ccn2nc3c(c2c1=O)CCCC3	/	/	7.0%	/	/	/
CCCCCN1C(C(=O)c2ccccc2)=C(NC(=O)c2ccc(OC)c(OC)c2)c2ccccc2S1(=O)=O	/	16.4µM*	-13.0%	20.6µM*	/	/
COc1ccc(/C=C/c2cc(C(=O)O)c3ccccc3n2)cc1	-17.7%	14.6µM*	?	10.3µM*	16.8	?
SMILES	HT1080-NT tox	DT40 TDP1 no CPT	ALOX12 inh	DT40 TDP1 CPT	IL1B secr inh	HT1080 IDH1KD tx
Cc1nc(N2CCN(c3ccccn3)CC2)c2c(C)c(C(=O)Nc3c(F)cc(F)cc3Br)sc2n1	-1.5%	13µM*	14.8%	16.4µM*	-23.8	-0.1%
Cc1occc(=O)c1OCc1noc(C(=O)NCc2ccccc2)n1	/	/	7.3%	/	/	/
CCC(C)n1ncn(-c2ccc(N3CCN(c4ccc(OCC5COC(Cn6cncn6)(c6ccc(Cl)cc6Cl)O5)cc4)CC3)cc2)c1=O (stereo unspecified)	?	2.31µM*	-4.3%	2.59µM*	129.4	?
Cc1ccc(-c2[nH]c3ccccc3c2SCCNC(=O)c2ccc(S(=O)(=O)N(C)C)cc2)cc1	/	5.8µM*	-27.9%	5.8µM*	/	/
CC(C)(C)c1cc(N2CCOCC2)n2ncc(-c3ccc(Cl)cc3)c2n1	?	13µM*	104.3%	?	-0.7	5.1%
Cn1c(NCc2cccc(Cl)c2)nc2ccccc21	/	?	3.3%	?	/	/
Cc1nc(SCC(=O)c2cc3ccccc3oc2=O)c(C#N)c(-c2cccs2)c1C(=O)Nc1ccccc1	7.4%	?	3.4%	20.6µM*	-3.0	9.4%
CCOc1ccccc1N1CCN(c2nc3ccccc3nc2C(C#N)C(=O)OC)CC1 (stereo unspecified)	8.7%	14.6µM*	0.0%	23.1µM*	18.0	10.3%
CCCOc1ccc2c(C)c(CC(=O)OC)c(=O)oc2c1	4.7%	10.3µM*	-28.1%	?	-18.3	-0.5%
Cc1nc(Nc2ccccc2C(F)(F)F)sc1C(=O)N(C)C	5.9%	?	?	-2.0%	-51.5*	-8.6%
CCOc1ccccc1NC(=O)N1CC(c2nnc(-c3ccncc3)o2)C2(CCOCC2)C1 (stereo unspecified)	/	/	14.4%	/	/	/
COc1ccc(N=C2SCC(=O)N2c2ccc(OC)cc2)cc1	3.5%	-9.2%	8.0%[57.4 µM]	-4.1%	0.8	-2.4%
COc1cc(NC(=O)Cc2ccc(OC)c(S(=O)(=O)N3CCOCC3)c2)c(OC)cc1Cl	-2.1%	?	4.1%	?	19.1	-2.8%
O=c1n(Cc2cccc(F)c2)c2ccccc2c2nc(-c3ccccc3)nn12	/	18.4µM*	-15.3%	?	/	/
COC(=O)c1ccc(OCC(O)CN2C(=O)c3ccccc3C2=O)cc1 (stereo unspecified)	9.0%	2.9%	11.5%	8.2%	-3.2	25.1%
CCOC(=O)Cn1c(COc2ccccc2OC)[n+](C)c2ccccc21	-6.1%	-4.7%	53.2%	?	22.8	11.0%
N#Cc1ccc(CSc2nnc(-c3ccccc3)n2Cc2ccco2)cc1	-9.0%	29.1µM*	2.5%	?	-28.1	?
